# This is part of a sample that, as a whole, favours compounds with a hit. Of some 83,000 tested, about 20% had one in any assay.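 96-well plates, one dose, 48 hours. Percent growth reported; active if below 10.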 Unmarked numbers belong to inactive results. Active and inactive are the calls of the source.
# Key:
# Assay in all cases: NCI-60 one-dose screen, 48 h (100 = growth as untreated, 0 = no growth, -100 = all killed)
# Conditions in all cases: 10 µM unless noted
# DU-145 prostate = tested on: DU-145 prostate
# K-562 leukemia = tested on: K-562 leukemia
# MALME-3M melanoma = tested on: MALME-3M melanoma
# MDA-MB-231 breast = tested on: MDA-MB-231 breast
# RXF 393 renal = tested on: RXF 393 renal
# SF-268 CNS = tested on: SF-268 CNS
# SF-295 CNS = tested on: SF-295 CNS
# SF-539 CNS = tested on: SF-539 CNS
# UACC-257 melanoma = tested on: UACC-257 melanoma
# M14 melanoma = tested on: M14 melanoma
# HCT-15 colon = tested on: HCT-15 colon
# HT29 colon = tested on: HT29 colon
# SNB-75 CNS = tested on: SNB-75 CNS
# SNB-19 CNS = tested on: SNB-19 CNS
# U251 CNS = tested on: U251 CNS
# PC-3 prostate = tested on: PC-3 prostate
# SK-MEL-5 melanoma = tested on: SK-MEL-5 melanoma
# UACC-62 melanoma = tested on: UACC-62 melanoma
# SK-MEL-28 melanoma = tested on: SK-MEL-28 melanoma
SMILES,growth (DU-145 prostate),growth (K-562 leukemia),growth (MALME-3M melanoma),growth (MDA-MB-231 breast),growth (RXF 393 renal),growth (SF-268 CNS),growth (SF-295 CNS),growth (SF-539 CNS),growth (UACC-257 melanoma),growth (M14 melanoma),growth (HCT-15 colon),growth (HT29 colon),growth (SNB-75 CNS),growth (SNB-19 CNS),growth (U251 CNS),growth (PC-3 prostate),growth (SK-MEL-5 melanoma),growth (UACC-62 melanoma),growth (SK-MEL-28 melanoma)
CN1CCN(c2ccc3nc(-c4[nH]ncc4Nc4ncnc5c4OCCCN5)[nH]c3c2)CC1,-27.6% (active),7.54% (active),-76.1% (active),-37.8% (active),-89.3% (active),-51% (active),-90.4% (active),-86.7% (active),-20.5% (active),-74.9% (active),-64.7% (active),-24.6% (active),-93.1% (active),-46% (active),-55.7% (active),-58.5% (active),-93.4% (active),-74.9% (active),-73.1% (active)
CC(=O)c1c(C)[nH]c(-c2nc3ccc(N4CCN(C)CC4)cc3[nH]2)c1-c1ccc(OCC2CCOCC2)cc1,63.4%,22.4%,20.7%,37.4%,31.1%,54.3%,43.3%,40.2%,30.8%,34.5%,5.23% (active),8.59% (active),-9.92% (active),42.7%,48.2%,40.4%,-1.59% (active),20.4%,45.7%
Cc1cc2nc3c4cc([N+](=O)[O-])cc([N+](=O)[O-])c4n(CCN(C)C)c3nc2cc1C,92.1%,62.3%,76.5%,77.2%,58.3%,74.1%,62.9%,76.5%,107%,80.1%,57.2%,65.6%,72.3%,68.2%,81.6%,77.1%,92.4%,87%,98.6%
Cc1ccc(-c2nc([P+](c3ccccc3)(c3ccccc3)c3ccccc3)c(N3CCOCC3)o2)cc1,12.9%,4.64% (active),-18.8% (active),-0.628% (active),-1.34% (active),12.5%,-10.3% (active),19.3%,-4.98% (active),0.413% (active),54.1%,-0.839% (active),0.0247% (active),11.5%,12.4%,-18.8% (active),-95.5% (active),-29.4% (active),29.9%
CC(C)c1cc(C(=O)O)c(O)c(C(C)C)c1.CC(C)c1cc(C(=O)O)c(O)c(C(C)C)c1.[Mn],108%,94.8%,103%,103%,129%,96.2%,107%,105%,98.8%,107%,108%,119%,106%,91.6%,98.3%,98.2%,94.3%,94.9%,113%
Cc1ccc(-c2nc([P+](c3ccccc3)(c3ccccc3)c3ccccc3)c(N3C[C@H]4C[C@H](C3)c3cccc(=O)n3C4)o2)cc1,98.3%,47.3%,74.5%,90.9%,79.8%,91.1%,96.1%,99.7%,37.5%,82.3%,86.8%,92.3%,74.6%,64.1%,58.8%,82.7%,68%,54.5%,62%
c1csc(-c2nc(-c3cc4ccccc4c(N4CCOCC4)n3)cs2)c1,113%,102%,0.576% (active),88.7%,111%,91.6%,101%,103%,17.3%,49.1%,90.4%,97.1%,81.5%,87.1%,82.2%,93.4%,54.5%,28.9%,55.2%

# Source: PubChem BioAssay (NCI)
